Records with an inconclusive call do not appear. Active and inactive are the calls of the source. Calls come from the whole dose curve; as a rule, active = well fitted inhibition curve with a large enough effect; inconclusive = small, poorly fitted or top-dose-only effect; inactive = flat fitted curve, though single readings scatter.

Holding throughout (test): qHTS profiling for inhibitors of Plasmodium falciparum proliferation (AID 504749); note: nearly all actives have a fitted effect of over 60% in size
Details in all cases: P. falciparum in erythrocytes, SYBR Green DNA, 72 h; series mostly up to 28.7 µM
A general note: In qHTS, concentration-response curves come from the screen itself.

For one assay, the system named is CP192. Put shortly: (§1)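 Fluorescence of SYBR Green-bound parasite DNA, read at 485/535 nm, served as the growth measure. Infected erythrocytes were cultured with compound 72 h; artemisinin (0.29 uM) and DMSO wells defined the normalization range.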
For another assay, the system named is CP194. The procedure, abridged:
as §1

Another assay has as its system CP201. Put shortly: as §1
For another assay, the system named is CP203. Put shortly:
as §1

The subject of the next assay is CP211. The procedure, abridged:
as §1

Another assay has as its system CP215. Put shortly:
as §1

In a further assay the test system is CP217. Put shortly: as §1
The subject of the next assay is CP237. Put shortly:
as §1

The subject of another assay is CP238. Put shortly: as §1
A further assay concerns CP247. Put shortly: as §1
For another assay, the system named is CP250. The procedure, abridged: as §1
A further assay has as its system CP252. Put shortly: as §1
In the next assay the test system is CP256. Put shortly: as §1
Another assay deals with CP260. Put shortly: as §1
The test system of the next assay is CP262. The procedure, abridged:
as §1

In a further assay the test system is CP265. Put shortly: as §1
Another assay has as its system CP266. Put shortly: as §1
Another assay has as its system CP268. Put shortly: as §1
The test system of another assay is CP269. Put shortly: as §1
The test system of another assay is CP286. The procedure, abridged: as §1
Potency is the fitted concentration of half-maximal effect.

Regarding `C=CCc1ccc(O)c(OC)c1`, the Potency result with CP192, in the assay on CP194, in the assay on CP201, in the assay with CP203, in the assay with CP211 and in the assay on CP215 was “inactive” in each case. Besides, the Potency result with CP217, in the assay on CP237, with CP238, in the assay on CP247, in the assay with CP250 and in the assay on CP252 was “inactive” in each case. In addition, the Potency result in the assay on CP256, with CP260, with CP262, with CP265, with CP266 and with CP268 was “inactive” each time. The Potency entry in the assay with CP269 and with CP286 was “inactive” each time.

As for `CCn1cc(C(=O)O)c(=O)c2cnc(N3CCCC3)nc21`, the Potency result in the assay on CP192, with CP194, in the assay on CP201, in the assay with CP203, with CP211 and in the assay on CP215 was “inactive” each time. Moreover, the Potency entry in the assay with CP217, in the assay with CP237, in the assay on CP238, in the assay on CP247, in the assay on CP250 and in the assay with CP252 was “inactive” throughout. Further, the Potency result in the assay on CP256, in the assay with CP260, with CP262, in the assay with CP265, in the assay with CP266 and with CP268 was “inactive” throughout. Further, the Potency entry in the assay with CP269 and in the assay with CP286 was “inactive” throughout.

Take `O=C(CCN1CCC(c2ccccc2)C1)c1ccc2c(c1)OCCO2` (stereo not drawn): the Potency entry in the assay on CP192, in the assay with CP194, in the assay with CP201, in the assay on CP203, with CP211 and with CP215 was “inactive” in each case. The Potency result in the assay with CP217, in the assay with CP237, in the assay with CP238, in the assay with CP247, in the assay on CP250 and in the assay on CP252 was “inactive” throughout. Also, the Potency entry in the assay with CP256, in the assay with CP260, in the assay with CP262, with CP265, with CP266 and in the assay on CP268 was “inactive” in each case. For the same compound, the Potency result in the assay on CP269 and in the assay with CP286 was “inactive” each time.

Take `CC1(C)CCC(NC(=O)[C@@H](N)CCC(=O)O)CC1`: the Potency entry with CP192, with CP194, in the assay with CP201, in the assay with CP203, in the assay with CP211 and in the assay on CP215 was “inactive” in each case. Besides, the Potency result in the assay on CP217, in the assay on CP237, with CP238, in the assay on CP247, with CP250 and with CP252 was “inactive” throughout. Also, the Potency result with CP256, in the assay with CP260, with CP262, in the assay on CP265, with CP266 and in the assay on CP268 was “inactive” in each case. Also, the Potency result with CP269 and with CP286 was “inactive” throughout.

Consider `Cc1ncc(CSSCc2cnc(C)c(O)c2CO)c(CO)c1O`, for which the Potency entry with CP192, in the assay with CP194, in the assay with CP201, in the assay on CP203, with CP211 and in the assay on CP215 was “inactive” throughout. Also, the Potency result with CP217, in the assay on CP237, in the assay with CP238, with CP247, in the assay with CP250 and in the assay on CP252 was “inactive” throughout. The Potency entry with CP256, in the assay on CP260, with CP262, in the assay with CP265, in the assay on CP266 and in the assay on CP268 was “inactive” in each case. The Potency result in the assay on CP269 and in the assay on CP286 was “inactive” throughout.

Consider `CCN1CCCC1=O`, for which the Potency entry with CP192, in the assay with CP194, in the assay on CP201, with CP203, in the assay with CP211 and in the assay on CP215 was “inactive” throughout. In addition, the Potency entry in the assay with CP217, with CP237, in the assay with CP238, in the assay on CP247, in the assay on CP250 and with CP252 was “inactive” each time. In addition, the Potency result with CP256, with CP260, with CP262, with CP265, in the assay on CP266 and in the assay with CP268 was “inactive” in each case. The Potency result in the assay on CP269 and in the assay with CP286 was “inactive” each time.

Turning to `COc1ccc(C2C(=O)c3ccccc3C2=O)cc1`, the Potency entry in the assay with CP192, in the assay with CP194, with CP201, in the assay on CP203, with CP211 and in the assay on CP215 was “inactive” throughout. The Potency result in the assay with CP217, with CP237, in the assay on CP238, with CP247, in the assay on CP250 and with CP252 was “inactive” throughout. The Potency result in the assay on CP256, in the assay with CP260, in the assay on CP262, with CP265, in the assay with CP266 and in the assay on CP268 was “inactive” in each case. Further, the Potency entry in the assay with CP269 and in the assay on CP286 was “inactive” throughout.

Take `C[C@H](O)C(=O)Nc1c(I)c(C(=O)NC(CO)CO)c(I)c(C(=O)NC(CO)CO)c1I`: the Potency result in the assay with CP192, in the assay on CP194, with CP201, in the assay on CP203, in the assay on CP211 and with CP215 was “inactive” each time. Also, the Potency result with CP217, with CP237, with CP238, in the assay with CP247, in the assay with CP250 and in the assay with CP252 was “inactive” each time. Besides, the Potency result in the assay on CP256, in the assay on CP260, with CP262, in the assay on CP265, in the assay on CP266 and in the assay on CP268 was “inactive” in each case. Further, the Potency entry in the assay with CP269 and with CP286 was “inactive” throughout.

As for `c1ccc(OCc2ccc(CCCN3CCOCC3)cc2)cc1`, the Potency entry with CP192, in the assay with CP194, in the assay with CP201, in the assay with CP203, with CP211 and in the assay on CP215 was “inactive” in each case. Moreover, the Potency entry in the assay with CP217, in the assay with CP237, with CP238, in the assay on CP247, in the assay with CP250 and in the assay with CP252 was “inactive” in each case. Also, the Potency result in the assay with CP256, with CP260, in the assay on CP262, with CP266, with CP268 and in the assay with CP269 was “inactive” throughout. In the assay on CP286, the Potency entry was “inactive”.

On to `CC(O)C(=O)O` (stereo not drawn), for which the Potency result in the assay with CP192, in the assay on CP194, with CP201, with CP203, with CP211 and in the assay on CP217 was “inactive” in each case. The Potency entry in the assay on CP237, in the assay on CP238, with CP247, in the assay on CP250, in the assay on CP252 and in the assay on CP256 was “inactive” each time. Moreover, the Potency result in the assay on CP260, in the assay on CP262, in the assay on CP265, in the assay on CP266, in the assay with CP268 and in the assay on CP269 was “inactive” in each case. In the assay with CP286, the Potency entry is “inactive”.

Take `C[C@]12CC[C@@H]3c4ccc(O)cc4CC[C@H]3[C@@H]1CC[C@@H]2O`: the Potency entry in the assay with CP192, with CP194, with CP201, in the assay with CP203, in the assay with CP211 and in the assay on CP215 was “inactive” throughout. In addition, the Potency entry in the assay on CP217, with CP237, with CP238, with CP247, in the assay with CP250 and in the assay with CP252 was “inactive” throughout. The Potency entry in the assay with CP256, with CP260, with CP262, in the assay with CP265, in the assay on CP266 and in the assay on CP268 was “inactive” throughout. For the same compound, the Potency result in the assay with CP269 and in the assay on CP286 was “inactive” each time.

With `CCCCCCCCCCCCCCCC[N+](C)(C)CCN(Cc1ccc(OC)cc1)c1ncccn1`, the Potency result in the assay on CP192, in the assay on CP194, in the assay with CP201, in the assay with CP203, in the assay with CP211 and in the assay with CP215 was “inactive” in each case. Also, the Potency entry in the assay on CP252, in the assay with CP256, in the assay on CP265 and with CP268 was “inactive” throughout.

In the case of `CC1=C(C(=O)OC(C)C)C(c2cccc([N+](=O)[O-])c2)C(C(=O)OC2CN(C(c3ccccc3)c3ccccc3)C2)=C(N)N1` (stereo not drawn), the Potency in the assay on CP192 was 7.57 µM (active); in the assay on CP194 it was 6.75 µM (active); with CP201, 7.57 µM (active); in the assay on CP203 it was 12 µM (active); with CP211, 6.75 µM (active); in the assay with CP215 it was 7.57 µM (active). In addition, the Potency was 6.31 µM (active) in the assay with CP217; 12.6 µM (active) in the assay on CP237; 8.91 µM (active) in the assay on CP238; 10 µM (active) in the assay with CP247; 8.91 µM (active) in the assay with CP250; 10 µM (active) in the assay with CP252. The Potency is 4.47 µM (active) in the assay on CP256; 6.31 µM (active) with CP260; 12 µM (active) with CP262; 7.94 µM (active) in the assay with CP265; 9.53 µM (active) in the assay with CP266; 9.53 µM (active) in the assay with CP268. In addition, the values for the Potency in the assay with CP269 and with CP286 were 8.49 µM (active) and 5.01 µM (active), respectively.

As for `CN=C(NC#N)NCCSCc1csc(N=C(N)N)n1`, the Potency result in the assay with CP192, in the assay on CP194, with CP201, with CP203, in the assay on CP211 and with CP215 was “inactive” each time. In addition, the Potency entry with CP217, with CP237, in the assay on CP238, with CP247, in the assay on CP250 and in the assay with CP252 was “inactive” in each case. For the same compound, the Potency entry with CP256, with CP260, with CP262, in the assay with CP265, with CP266 and with CP268 was “inactive” each time. Besides, the Potency entry in the assay with CP269 and with CP286 was “inactive” each time.
